# Compound activity deposited in PubChem BioAssay by National Center for Advancing Translational Sciences (NCATS).
# This is a sample that favours compounds with a hit; in the whole collection about 11% have one here.
# NS1 inh: qHTS Assay for Inhibitors of Influenza NS1 Protein Function; hit rate 0.4% among 270,000; AID 2326, 2010; Potency, µM (top dose mostly 46.1 µM); calls by dose curve; also: actives are rising curves; nearly all actives have a fitted effect of over 50% in size
#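 Compounds were scored for reversing the slow growth caused by influenza A NS1 in S. cerevisiae, measured by optical density at 600 nm. Assay medium contained 2% galactose at pH 6.0; NS1-free yeast of the same strain were the positive control.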
# Vaccinia mCherry: qHTS for Stage-Specific Inhibitors of Vaccinia Orthopoxvirus: mCherry Reporter Primary qHTS | Vaccinia virus mCherry reporter infection, fluorescence | Potency, µM (highest dose often 36.5 µM), hits mostly inhibitors | hit rate 0.63% among 310,000 | AID 720579, 2013; calls by dose curve; tested in A549 cells; also: nearly all actives have a fitted effect of over 35% in size
# Pf growth 48h: Primary qHTS for delayed death inhibitors of the malarial parasite plastid, 48 hour incubation. hit rate 5.9% among 310,000. P. falciparum luciferase growth in erythrocytes, 48 h. Potency, µM (doses to about 28.7 µM), actives largely listed as inhibitors. AID 504832, 2011
#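 Growth was read as firefly luciferase luminescence after a 48 h, 37 C, 5% CO2 exposure of compounds to reporter-bearing P. falciparum cultures (0.1% parasitemia, 2% hematocrit final) in Albumax-supplemented RPMI 1640.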
# Pf growth 96h: Primary qHTS for delayed death inhibitors of the malarial parasite plastid, 96 hour incubation; P. falciparum luciferase reporter growth, 96 h; AID 504834, 2011; hit rate 6.9% among 320,000; Potency, µM (titrated, usually from 28.7 µM), actives largely listed as inhibitors
#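 Luminescence readout: decreased luciferase signal marks inhibited growth of reporter-expressing P. falciparum in infected red cells (2% hematocrit, 0.05% parasitemia final), exposed to compound two generations (96 h, 37 C, 5% CO2).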
# HCV inh: qHTS Assay for Inhibitors of Hepatitis C Virus (HCV). hit rate 3.4% among 340,000. AID 651820, 2012. Huh7.5.1 HCVcc-Cre infection, luciferase reporter, 44 h. Potency, µM (titrated, usually from 41.8 µM), actives largely listed as inhibitors
#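 Cells (1,000/well) were plated 4 h before compound, then infected with HCVcc-Cre virus (~0.5 moi). After 44 h further culture, infection was read as luciferase luminescence following a 15 min substrate incubation at room temperature.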
# VACV Venus inh: qHTS for Stage-Specific Inhibitors of Vaccinia Orthopoxvirus: Venus Reporter Primary qHTS; hit rate 0.46% among 330,000; Potency, µM (titrated, usually from 36.5 µM), hits mostly inhibitors; Vaccinia virus Venus reporter expression, fluorescence; AID 720580, 2013; calls by dose curve; tested in A549 cells; also: nearly all actives have a fitted effect of over 30% in size
# Hits are given with their value; - = inactive; ? = inconclusive; . = no result shown; [ ] = another dose, or the depositor's remark. Unless noted, calls follow the shape of the dose curve; as a rule, active = well fitted inhibition curve with a large enough effect; inconclusive = small, poorly fitted or top-dose-only effect, or another doubt; inactive = no such curve, though single readings can be large or run the other way.
SMILES,NS1 inh,Vaccinia mCherry,Pf growth 48h,Pf growth 96h,HCV inh,VACV Venus inh
CC(=O)C(C(C)=O)c1c(Cl)c(O)c(O)c2c(C(=O)c3ccccc3)coc12,-,-[1.46 µM],.,2.6µM,10µM,?
CSc1nc(Sc2ccc(Cl)cc2)c2ccccc2n1,-,-,2.6µM,4.7µM,-,-
C=C[C@@H]1c2c(F)cccc2N(S(=O)(=O)c2ccc(C)cc2)[C@H](c2ccc(C(=O)OC)cc2)C1(C#N)C#N,.,-,4.1µM,12µM,-,-
Fc1ccccc1-c1csc(=Nc2cccnc2)n1CCCn1ccnc1,-,-,7.4µM,15µM,22µM,-
O=C(Cn1cnc2ccccc2c1=O)NCCCN1CCCC1=O,.,.,-,-,-,.
Cc1cc2c(OCC(O)CN3CCCCC3)cccc2[nH]1 (configuration not stated),.,-,-,-,-,-
CCc1cc[n+](C2=C([O-])c3ccccc3C(=O)/C2=N\S(=O)(=O)c2cccs2)cc1,-,?,4.15µM,?,5.01µM,?
Cc1ccc(S[C@@H](CCN2CC[C@H](C)CCC2=O)c2ccccc2)cc1,-,-,?,9.3µM,?,-
COc1cc(C2CC(c3c(C)cc(C)[nH]c3=O)=NN2c2ccccc2F)cc(OC)c1OC (configuration not stated),-,-,?,-,-,-
CN(CC1CCCN(CCc2ccc(Cl)cc2)C1)C(=O)c1ccc2nc[nH]c2c1 (configuration not stated),-,-,?,?,?,-
Cc1ccc(-n2cc(CNCCN3CCOC3=O)c(-c3cccc(C)c3)n2)cc1,-,-,-,-,-,?
O=C(CSc1nnc(CNC(=O)c2ccco2)o1)c1ccccc1,-,-,.,4.1µM,-,-
CCOC(=O)N1CCN(C(=O)COc2ccc(S(=O)(=O)NC3CCCCC3)cc2C)CC1,-,.,-,.,-,-
CC1(C)Cc2nc3nc(SCC(=O)NCc4ccccc4)n(-c4ccccc4)c(=O)c3cc2CO1,-,.,-,?,.,.
O=C(O)c1cc(NS(=O)(=O)c2cccc3nsnc23)cc(C(=O)O)c1,-,.,-[0.00184 µM],7.4µM,-,.
O=C(CC1C(=O)NCCN1Cc1cccc(F)c1F)NC1CCCCCC1 (configuration not stated),-,-,?,-,-,-
C/C(=N\N=C(N)N)c1ccc(C)c(C)c1,-,?,9.28µM,11.7µM,-,-
C[C@@H]1CN([C@H](C)CO)C(=O)CCCn2nncc2CO[C@H]1CN(C)Cc1ccncc1,.,-,.,.,.,-
N#Cc1c(/N=C/C2C(=O)NC(=S)NC2=O)sc2c1CCCC2,.,?,-,-,-,-
Cc1nnc(Cl)c2nn(-c3ccccc3)c(C)c12,-,-,0.33µM,0.59µM,-,-
CCCn1c(=N)n(CC(=O)c2ccc(Cl)cc2)c2ccccc21,-,?,?,?,13µM,-
COc1ccc(NC2c3ccccc3C(=O)N2c2cccnc2)cc1 (configuration not stated),-,.,?,10.4µM,-,.
COc1cc(Br)c(C(=O)c2nccc3cc(OC)c(OC)cc23)cc1OC,-,-,6.6µM,-,?,-
Cc1cccc(N(C(=O)c2nsc(Cl)c2Cl)C(C(=O)NC2CCCC2)c2ccc(O)cc2)c1C (configuration not stated),?,-,7.4µM,?,?,-
Cc1c(C(=O)NN)sc(-c2ccccc2)c1C#N,.,-,?,-,-,-
SMILES,NS1 inh,Vaccinia mCherry,Pf growth 48h,Pf growth 96h,HCV inh,VACV Venus inh
COc1ccccc1N1CCN(C(=O)C(=O)c2cn(CC(=O)N3CCCCCC3)c3ccccc23)CC1,-,-,9.28µM,7.38µM,-,-
O=C(Nc1nc2ccccc2[nH]1)c1ccccc1F,-,-,?,10µM,-,-
Cc1ccccc1S(=O)(=O)NC(=O)C1(C)CCN1C(=O)Cc1cccs1 (configuration not stated),.,-,.,.,.,-
Cc1nc2c(s1)sc1ccccc12,-,?,-,-,-,-
CCN1CCN(C(=O)/C(=C/c2cccs2)NC(=O)c2ccc(C)c(C)c2)CC1,-,-,-,-,-,-
COCCNC(=S)NNC(=O)c1ccc(-n2cnnn2)cc1,.,-,-,-,-,-
Cc1ccc(OCCCCN2CCc3ccccc3C2)cc1,-,-,-,?,-,-
O=C(Nc1nnc(CC2=CCCCC2)s1)c1cccs1,-,-,-,.,-,-
CCOc1cc(-c2nccc3cc(OC)c(OC)cc23)cc(OCC)c1OCC,-,-,10µM,11µM,?,-
Cc1ccc(/C=C2/NC(=O)N(Cc3ccccc3)C2=O)s1,3.98µM,-,10.4µM,?,-,-
COc1ccc(OC)c(NC(=O)C(=O)c2cn(CC(=O)N3CCCC3)c3ccccc23)c1,-,-,9.3µM,4.7µM,?,-
CCOc1ccc(-n2nc3c(Cl)nnc(C)c3c2C)cc1,-,-,0.33µM,0.52µM,-,-
Cc1ccc2c(c1)CCCN2C(=O)c1ccco1,-,.,?,.,?,.
COc1cc2ccnc(Cc3cccc(OC)c3OC)c2cc1OC,-,-,-,-,?,-
COc1cccc(Oc2ccc(N)cn2)c1,-,-,-,-,?,-
CCN(CC)S(=O)(=O)c1ccc(N2CCCC2)c(NC(=O)c2ccc(OC)cc2OC)c1,.,-,13.1µM,?,?,-
Cc1cc(C)cc(NC(=O)Cn2cc(C(=O)c3cccs3)c3ccccc32)c1,.,-,.,.,.,-
Cc1cccc(N(C(=O)Cn2nnc(-c3ccc(F)cc3)n2)C(C(=O)NC(C)(C)C)c2ccncc2)c1 (configuration not stated),-,-,?,-,-,-
CN(CCOC(=O)c1ccco1)Cc1ccccc1,-,.,.,?,-,-
CCOC(OCC)P(=O)(c1ccccc1)c1ccccc1,-,.,-,12µM,-,.
Cn1nc(C(C)(C)C)cc1NC(=O)C1(C)CCN1C(=O)CC(c1ccccc1)c1ccccc1 (configuration not stated),.,-,.,.,.,-
COCCSc1ccccc1C(=O)N1CCCC1,-,-,-,-,-,-
Cc1nc(-c2ccc(S(=O)(=O)N3CCN(C4c5ccccc5-c5ccccc54)CC3)s2)cs1,-,-,?,?,-,-
CCC(C)Sc1ccc([C@H]2N[C@@](Cc3ccccc3)(C(=O)OC)[C@H]3C(=O)N(CC)C(=O)[C@@H]23)cc1 (some centres not stated),.,-,3.3µM,1.7µM,?,-
CN(CCC#N)C(=O)CSc1nnc(-c2ccco2)n1N,.,-,-,-,-,-
SMILES,NS1 inh,Vaccinia mCherry,Pf growth 48h,Pf growth 96h,HCV inh,VACV Venus inh
CCOc1ccc(-n2cc(-c3ccccc3)c3c(N4CCOCC4)ncnc32)cc1,-,-,?,-,11µM,-
COc1ccc(C(=O)N2CCN(c3ccc([N+](=O)[O-])c(NCCc4ccc(OC)c(OC)c4)c3)CC2)cc1,-,?,10.4µM,4.65µM,1µM,-
O=C(CCC(=O)N1CCN(c2ccccc2F)CC1)c1ccc(F)cc1,-,-,-,-,-,-
Cc1cc2c(c(C)nn2-c2ccccc2)c(=O)o1,-,-,-,-,?,-
Cc1ccc(C(=O)N2CCCC(Nc3ccc(F)c(F)c3)C2)cn1 (configuration not stated),-,.,-,11.7µM,-,.
CCOc1ccc(C(=O)N2CCN(CCc3ccccc3)CC2)cc1OCC,-,-,-,?,-,-
